Calls of active or inactive are those of the source.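 Rule for the calls: active = signal rise over 3 SD above mean of control wells given weak agonist, in both repeats and first screen; inactive = the rest.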
What follows are compounds tested on TRPC4 (mouse), co-expressed with 5HT1a in HEK293 (assay: enhancement of serotonin-evoked TRPC4 response – cell-based, second counter screen, HEK293 TRPC4/5HT1a, Fluo-4, counter-screen for TRPC4 potentiator project, confirmation (AID 434979)). Settings: Fluo-4 calcium flux, at 10 µM; outcome: serotonin added at its EC20 dose unless noted; potentiation: stronger effect = higher value, serotonin added at its EC20 dose unless noted.

Row | SMILES | outcome | potentiation
1 | Cc1ccsc1C(=O)C1CCCN(Cc2ccccc2O)C1 (stereo not drawn) | inactive | –
2 | COc1ccc(C[C@@H]2c3cc(O)c(OC)cc3CCN2C)cc1O | inactive | –
3 | CCC1=Nc2cc(C(=O)N3CCC4(CC3)OCCO4)ccc2Sc2ccc(C)cc21 | inactive [setting not given] | –
4 | Cc1ccc(CN2C3CCCC2CC(NC(=S)NCc2ccccc2)C3)cc1 (stereo not drawn) | inactive | –
5 | COc1ccc(Br)cc1CN1CCN(C(=O)Cc2ccccc2)CC1 | inactive | –
6 | CC(C)CN(CC(C)C)c1ccc(C=C2C(=O)NC(=S)NC2=O)cc1[N+](=O)[O-] | inactive [setting not given] | –
7 | CCOC(=O)C1(CCc2ccccc2)CCN(Cc2cccc3c2OCO3)CC1 | inactive | –
8 | COc1ccc(CN2CCCC(C(=O)c3sccc3C)C2)cc1O (stereo not drawn) | inactive | –
9 | CCN1CCN(Cc2cc(Br)ccc2O)CC1 | – | 16.8% (active)
10 | CCN(CC)c1ccc([N+](=O)[O-])c2cccnc12 | inactive | –
11 | CN(CCOc1ccc(C=C2C(=O)NC(=O)NC2=O)cc1)c1ccccn1 | inactive [setting not given] | –
12 | CCN(CC)CC(=O)Nc1ccc(Cl)cc1C(=O)c1ccccc1 | inactive | –
13 | COc1cccc(O)c1CN1CCCC(C(=O)c2sccc2C)C1 (stereo not drawn) | inactive | –
14 | CCC1=Nc2cc(C(=O)N3CCC4(CC3)OCCO4)ccc2Sc2ccc(Br)cc21 | inactive [setting not given] | –
15 | COc1ccc2[nH]cc(CCN(C)C)c2c1 | inactive [setting not given] | –
16 | CC(=O)OC1(c2ccccc2)CCN(C2CCCCC2)CC1C (stereo not drawn) | inactive [setting not given] | –
17 | CCOC(=O)C1(c2ccccc2)CCN(CC(=O)Nc2ccc(C)cc2)CC1 | inactive [setting not given] | –
18 | COc1ccc(O)c(CN2CCCC(C(=O)c3sccc3C)C2)c1 (stereo not drawn) | inactive | –
19 | Clc1ccc(OCC#CCN2CCCC2)cc1 | – | 26% (active)

Row | SMILES | outcome | potentiation
20 | O=C(c1cccc(C(F)(F)F)c1)C1CCCN(Cc2ccccc2O)C1 (stereo not drawn) | inactive | –
21 | CCOC(=O)C1(CCc2ccccc2)CCN(Cc2ccco2)CC1 | inactive | –
22 | Nc1ccccc1-[n+]1c(-c2ccccc2)cc(-c2ccccc2)cc1-c1ccccc1 | – | 20.7% (active)
23 | CCc1nccc2c1[nH]c1ccccc12 | inactive | –
24 | CCOC(=O)C(O)(c1ccc(NC(=S)NC(=O)c2ccc(Cl)cc2Cl)c(C)c1)C(F)(F)F (stereo not drawn) | – | 28.1% (active)
25 | COc1ccc(OC)c(N2Cc3ccccc3C2=N)c1 | inactive | –
26 | CCOc1c(Cl)cc(CNC(C)C(O)c2ccccc2)cc1OC (stereo not drawn) | inactive | –
27 | Cc1cccc(N2CCc3c2nc2ccccc2c3N)c1 | inactive | –
28 | COc1ccc(C)cc1NC1=NC(C)(C)CS1 | inactive | –
29 | N=c1n(CCO)c2ccccc2n1Cc1ccccc1 | inactive | –
30 | CCc1ccc(OCCCN=C(C)c2c(O)n(C)c(=O)n(C)c2=O)cc1 | – | 13.7% [stronger effect = higher value] (active)
31 | O=C(CN1CCCC1)Nc1ccc(Cl)cc1C(=O)c1ccccc1 | inactive | –
32 | O=C(c1ccc(Cl)cc1)C1CCCN(C2CCSCC2)C1 (stereo not drawn) | inactive | –
33 | Cc1ccc(C2CN(C)CC2C(=O)c2ccc(F)cc2)cc1 (stereo not drawn) | inactive | –
34 | O=C(Cc1ccccc1)N1CCN(Cc2cccc(Br)c2)CC1 | inactive | –
35 | Cc1cccc(N=Cc2c(O)n(-c3ccccc3C)c(=O)[nH]c2=O)c1 | – | 32.1% [stronger effect = higher value] (active)
36 | CC(Cc1ccccc1Sc1ccccc1O)N(C)C (stereo not drawn) | inactive | –
37 | COc1ccc(OC)c(CN2CCCC(C(=O)c3sccc3C)C2)c1 (stereo not drawn) | inactive | –
38 | CCCCc1ncc(CN2CCCC(C(=O)c3ccc(SC)cc3)C2)[nH]1 (stereo not drawn) | inactive | –

— PubChem BioAssay
